Hsp70 activator – transcriptional activators of Hsp70; HeLa Hsp70 promoter luciferase reporter, luminescence; scaled: vehicle 0, proteasome-inhibitor control 100%; activation, % at 10 µM; actives 0.04% (n = 200,000);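 active = activation above the mean across all tested compounds plus 3 SD, cutoff set per campaign, cut at about 5.5% in these data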
TNF necrop inh – inhibitors of TNF-alpha induced necroptosis in Jurkat FADD-/- cells | Jurkat FADD-/- TNF necroptosis rescue, ATP luminescence, 24 h; 0 = TNF only, 100 = no-TNF cells | activation (protection from cell death), % at 10 µM | actives 0.068% (n = 220,000);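 active = activation, meaning protection from cell death, of at least 50% relative to plate controls; inactive = activation below 50%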;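 note: necroptosis triggered by 40 ng/mL TNF-alpha added together with compound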
HSF-1 act – increases HSF-1 driven luciferase reporter signal; NIH3T3-HGL HSF-1 luciferase reporter, MG132, 8 h; 100% = twice DMSO control signal; activation, % at 9 µM; actives 1.7% (n = 300,000); AID 504408;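 active = mean replicate activation of at least 50% with a set share of replicates each reaching 50%; inconclusive = only one of those two conditions met; inactive = mean below 50% and too few replicates reaching it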
zVAD death inh – blocks zVAD induced death of L929 cells | L929 zVAD necroptosis rescue, ATP luminescence, 24 h; with zVAD 60 µM | viability rescue, % at 10 µM | actives 0.38% (n = 220,000) | AID 1377;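 active = activation, scaled between plate controls, above about 75%, limit read from the data; inactive = activation under that limit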
Each line names hits and unclear results; the compound was inactive in the other large screens. Most compounds without a hit are left out; they make up all but 1.9% or so of the library.

COc1cccc(/C=N/NC(=O)c2c(-c3ccccc3)noc2C)c1	none
Cc1ccccc1Cn1nc(C)c(NC(=O)C2c3ccccc3Oc3ccccc32)c1C	HSF-1 act 70
Cc1cccc(C(=O)Nc2ccc(C(=O)/C=C/c3ccncc3)cc2)c1	HSF-1 act 91.8 (no result: Hsp70 activator, TNF necrop inh, zVAD death inh)
Cn1c(CNc2ccccc2)nc2ccccc21	none
C[C@@H](CN=[N+]=[N-])CN1CC[C@H](C(C)(C)C)CCC1=O	none (no result: Hsp70 activator, TNF necrop inh, zVAD death inh)
Cc1ccc(SCc2ccc(C(=O)N3CCCC3)cc2)cc1	HSF-1 act 58
COc1ccc(-c2nnc(SCc3ccccc3F)o2)cc1	HSF-1 act 54
CCOC(=O)c1cnc2ccc(OCC)cc2c1N1CCN(C)CC1	none
COc1cc2c(cc1NC(=O)COc1ccccc1OC)oc1ccccc12	none
COc1ccc(-c2cc(C(F)(F)F)nc(S(=O)(=O)CCC(=O)N3CCOCC3)n2)cc1	HSF-1 act 106
COC(CNC(=O)c1coc2nc3ccccc3nc12)OC	none (no result: Hsp70 activator)
O=C(Cc1ccccc1F)NC1CCCc2ccccc21 (centres undefined)	none (no result: Hsp70 activator, TNF necrop inh, zVAD death inh)
CCCOc1ccc(-c2csc3nc[nH]c(=O)c23)cc1	none (no result: Hsp70 activator, TNF necrop inh, zVAD death inh)
Cc1ccc(OCC(=O)N2CCC(N3CCCCCC3)CC2)cc1	none
Cc1ccc(N2CC(NC(=O)N3CCN(C(=O)c4ccco4)CC3)CC2=O)cc1 (centres undefined)	none (no result: Hsp70 activator, TNF necrop inh, zVAD death inh)
O=C(O)Cc1sc(N/N=C\c2ccccc2)nc1-c1ccccc1	HSF-1 act 60.0
COc1ccc(NC(=O)N(Cc2ccc3c(c2)OCO3)C2CC(=O)N(c3ccc(OC)cc3)C2=O)cc1 (centres undefined)	none
O=C(Nc1nccs1)c1ccc(-c2ccccc2[N+](=O)[O-])o1	none (no result: Hsp70 activator, TNF necrop inh, zVAD death inh)
CC1(C)CC(=O)C=C(NC2=CC3OC(c4ccccc4)OCC3OC2=O)C1 (centres undefined)	HSF-1 act 116.5
S=c1[nH]nc(COc2ccccc2)n1/N=C/C=C/c1ccccc1	none
CCCCNC(=O)Nc1ccc(C2SCCS2)cc1	HSF-1 act 69.4 (no result: Hsp70 activator)
COC(=O)c1ccc(CSc2nc3ccccc3[nH]2)o1	none
Cc1ccc(C(=O)Nc2nc3c(s2)CCCC3)o1	HSF-1 act 60.1
CC(Nc1nc(-c2ccc3c(c2)NC(=O)CO3)cs1)c1ccccc1 (centres undefined)	TNF necrop inh 82.6
COc1ccccc1NS(=O)(=O)c1ccc2c(c1)CCN2C(=O)CCC(=O)O	none (no result: Hsp70 activator, TNF necrop inh, zVAD death inh)
CCc1ccccc1NCC(=O)Nc1ccc(Cl)c(C(F)(F)F)c1	HSF-1 act 57.7
CNC(=O)Nc1ccc(C2SCCS2)cc1	none (no result: Hsp70 activator)
Cc1ccc(C2SCCN2C(=O)c2ccc([N+](=O)[O-])cc2)cc1 (centres undefined)	TNF necrop inh 51
Cn1cc(C(=O)N/N=C/c2ccc(Br)c([N+](=O)[O-])c2)c2ccccc21	HSF-1 act 55.2 (no result: Hsp70 activator)
Cc1ccc(C(=O)Nc2ccc(Cl)cc2C(F)(F)F)c(Cl)c1	none
Cc1ccc(NC(=O)NCc2cccn2C)cc1C	none (no result: Hsp70 activator, TNF necrop inh, zVAD death inh)
C=CCn1c(O)c(C2=c3ccccc3=NC2=O)c2ccccc21	HSF-1 act 256.9 (no result: Hsp70 activator, TNF necrop inh, zVAD death inh)
Cc1ccccc1-c1nnc(SCc2ccccc2F)o1	HSF-1 act 74
COc1ccc2cc(Br)ccc2c1CC(=O)N(C)C	none
Cc1ccc(C(=O)c2ccccc2C(=O)OCC(=O)NCCc2ccc(Cl)cc2Cl)cc1	HSF-1 act 54
CCc1ccc(NC(=O)C/C(C)=N/NC(=O)COc2ccc(C)cc2Br)cc1	HSF-1 act 58.6 (no result: Hsp70 activator, TNF necrop inh, zVAD death inh)
Cc1ccnc(NC(=O)Nc2ccc3c(c2)N(C)C(=O)CS3)c1	HSF-1 act 68.6 (no result: zVAD death inh)
O=C(c1ccc([N+](=O)[O-])cc1)N1CCSC1c1ccc(Br)cc1 (centres undefined)	none
C/C(CC(=O)Nc1ccccc1)=N\NC(=O)COc1ccc(C)cc1Br	none
Cc1csc(NC(=O)CSc2nc3ccccc3c3c2CCCC3)n1	HSF-1 act 58.1
CCN1CCN(C(=O)CSc2cc(=O)n(CC)c3ccccc23)CC1	none
Cc1nn(-c2ccccc2)c(/N=C/c2ccc(O)cc2)c1-c1ccccc1	HSF-1 act 56
Cc1ccc(NC(=O)Nc2ccc3c(c2)N(C)C(=O)CS3)nc1	none
CC(CCc1ccccc1)NC(=O)CN1CCc2ccccc2C1 (centres undefined)	HSF-1 act 93.6
Oc1ccc(F)cc1-c1cc(-c2ccc3c(c2)OCCO3)n[nH]1	HSF-1 act 105.3
CCc1cc2c(SCC#N)ncnc2s1	HSF-1 act 79.9
CCOc1ccc(C(C(=O)NCCC(C)C)N(CCO)C(=O)c2snc(C(N)=O)c2N)cc1 (centres undefined)	none (no result: Hsp70 activator, TNF necrop inh, zVAD death inh)
O=C1COc2ccc(OCc3ccc(F)cc3)cc21	HSF-1 act 53.5
COc1ccc(-c2cc(C(F)(F)F)nc(S(=O)(=O)CCCC(=O)Nc3cccc(O)c3)n2)cc1OC	HSF-1 act 260
CCCCN(CCCNC(=O)C1CCN(S(=O)(=O)CC)CC1)c1ccccc1	HSF-1 act 64.3
CCCc1nc(Nc2nc3ccccc3o2)nc(C)c1C(=O)OCC	HSF-1 act 63.9
COc1ccc(Nc2oc(-c3ccc(OC)cc3)nc2C#N)cc1	HSF-1 act 68 (no result: Hsp70 activator)
COC(=O)c1ccc2c(=O)n(Cc3ccco3)c(SCC(=O)Nc3ccc(C)c(Cl)c3)nc2c1	none
CCCc1cc(=O)oc2cc(C)c(CN3CCCC3)c(O)c12	HSF-1 act 63.5
CCC1(c2ccccc2)NC(=O)N(CC(=O)NCc2ccc(OC)cc2)C1=O (centres undefined)	none (no result: Hsp70 activator, TNF necrop inh, zVAD death inh)
O=C(NCCc1ccc(Cl)cc1)c1ccc2nccnc2c1	HSF-1 act 60.4 (no result: Hsp70 activator, TNF necrop inh, zVAD death inh)
CC(=O)CCSc1nnc(-c2cccc(S(=O)(=O)N3CCOCC3)c2)o1	none (no result: Hsp70 activator, TNF necrop inh, zVAD death inh)
COC(=O)c1ccc(C(NC(=O)OCc2ccccc2)/C(F)=C/[C@@H](C)C(=O)NCc2ccc(OC)c(OC)c2)cc1 (some centres undefined)	none (no result: HSF-1 act)
Cn1cc(C=O)c(-c2ccc3c(c2)OCCCO3)n1	HSF-1 act 89.1 (no result: Hsp70 activator, TNF necrop inh, zVAD death inh)
O=C(Nc1nccs1)c1ccc(-c2ccc(Cl)cc2)o1	HSF-1 act 56.6
CSc1ccc(/C=C/C(=O)c2ccc(O)cc2)cc1	HSF-1 act 60.2
Cc1ccc(Cl)cc1N1CCN(C2CCCCC2NS(=O)(=O)c2ccccc2)CC1 (centres undefined)	HSF-1 act 76 (no result: Hsp70 activator, TNF necrop inh, zVAD death inh)
Cn1cc(C(=O)N/N=C/C(Br)=C/c2ccccc2)ccc1=O	HSF-1 act 89.6
CC(=O)N1/C(=C/c2ccc(N(C)C)cc2)C(=O)c2ccccc21	none
CC(=O)c1ccc(NC(=O)CCNC(=O)c2ccccc2Cl)cc1	none (no result: Hsp70 activator, TNF necrop inh, zVAD death inh)
CC(C)CC(=O)Nc1ccc2nn(-c3ccccc3)nc2c1	HSF-1 act 60
S=c1[nH]nc(COc2ccccc2)n1/N=C/C(Cl)=C/c1ccccc1	HSF-1 act 150.9
O=C(Nc1nccs1)c1ccc(-c2ccccc2Cl)o1	HSF-1 act 60.8
O=S(=O)(c1cccc(-c2nnc(SCc3nc4ccccc4s3)o2)c1)N1CCOCC1	HSF-1 act 53.7
O=C(COC(=O)C1CCC1)Nc1ccc(Oc2ccccc2)cc1	HSF-1 act 52.3
CN(C(=O)COC(=O)c1cc([N+](=O)[O-])ccc1Cl)c1ccccc1	none (no result: Hsp70 activator, TNF necrop inh, zVAD death inh)
Cc1cc(C)cc(-n2nnc(C(=O)NCc3ccccc3Cl)c2N)c1	none
Cc1ccc(S(=O)(=O)NC(=O)Nc2ccc(Cl)cn2)cc1	none
Cc1cccn2cc(COc3ccc(-c4ccccc4)cc3)nc12	HSF-1 act 68.9
COc1ccc(NC(=O)CSc2ccc3c4c(cccc24)C(=O)c2ccccc2-3)cc1	HSF-1 act 58.5
COc1ccc(NC(=O)c2ccc3c(=O)n(-c4ccc(OC)cc4OC)c(=S)[nH]c3c2)c(OC)c1	none

Screening data: PubChem BioAssay, several laboratories
